Bioassay records deposited in PubChem by National Center for Advancing Translational Sciences (NCATS).
ELG1 DNA repair = blocks ELG1-dependent DNA repair in HEK293T cells | HEK293T ELG1-luciferase reporter, luminescence, 16 h; DNA damage induced by 5-fluorouridine | AID 504467 | Potency, µM (doses to about 46.1 µM), inactives show at the top dose activity change, negative = inhibition, hits mostly inhibitors | actives 2.3% (n = 330,000); note: % is set by controls: 0 for no effect and ±100 for the full control effect; nearly all actives have a fitted effect of over 55% in size
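Step one: seed 2,000 cells per well. Step two: pin-transfer compound or DMSO alongside 5-fluorouridine. Step three: incubate 16 hr, 37 °C, 5% CO2. Step four: add ONE-Glo, wait 30 min, read luminescence.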
KB-3-1 cytotox = KB-3-1 parental cell cytotoxicity; Potency, µM (highest dose often 46.1 µM), usual class: cytotoxic; actives 1.4% (n = 400,000); KB-3-1 viability, CellTiter-Glo ATP luminescence, 72 h; note: % is set by controls: 0 for no effect and ±100 for the full control effect; nearly all actives have a fitted effect of over 60% in size
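KB-3-1 parental drug-naive adenocarcinoma cells in DMEM/10% FBS, incubated 72 h at 37 C with pin-transferred compounds across a concentration series. Viability by CellTiter-Glo luminescence; concentration-response curves fitted after normalization.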
SW480 rereplic = DNA re-replication induction in SW480 cells. Potency, µM (series often up to 46.1 µM), inactives show at the highest dose re-replication activation, actives largely listed as activators. actives 1.8% (n = 340,000). AID 624297. SW480 DNA re-replication, Hoechst DNA content imaging, 48 h; note: % of control where 0% means no effect; nearly all actives have a fitted effect of over 55% in size
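SW480 cells exposed to compounds for 48 hr at 37 C, 5% CO2, then Hoechst-stained 40 min. Nuclear DNA content imaged by fluorescence scanning (405 nm excitation, 500-530 nm emission); re-replication scored as increased high-intensity nuclei.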
KB-V1 MDR tox = kills drug-selected multidrug resistant KB-V1 cells; KB-V1 MDR cells viability, CellTiter-Glo, 72 h; Potency, µM (titrated, usually from 46.1 µM), hits mostly cytotoxic; actives 3.4% (n = 400,000); note: % is set by controls: 0 for no effect and ±100 for the full control effect; nearly all actives have a fitted effect of over 60% in size
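qHTS viability screen in drug-selected KB-V1 MDR cells: 72 h compound treatment at 37 degrees C, ATP luminescence end point.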
MCF10A rerep = inducers of DNA re-replication in MCF 10A breast cells; MCF 10A DNA re-replication, Hoechst nuclear intensity, 48 h; Potency, µM (highest dose often 46.1 µM), without a hit: top-dose activity, positive = re-replication, most hits filed as activators; actives 2.9% (n = 350,000); AID 624296; note: % of control where 0% means no effect; nearly all actives have a fitted effect of over 50% in size
Active calls of the source: *; i = inactive; ? = inconclusive; · = not tested or not shown. Hits are enriched below; roughly 8.2% of the tested compounds scored in any of these assays. Calls come from the whole dose curve; as a rule, active = well fitted curve in the direction sought with a large enough effect; inconclusive = small, poorly fitted or top-dose-only effect, or another doubt; inactive = no such curve, though single readings can be large; an effect the other way counts as inactive or inconclusive. Potency is the fitted concentration of half-maximal effect.

SMILES	ELG1 DNA repair	KB-3-1 cytotox	SW480 rereplic	KB-V1 MDR tox	MCF10A rerep
O=C1c2ccccc2C(=O)N1Nc1ccccc1	11%	i	3%	i	?
Fc1ccccc1NC(=S)Nc1cccc2cnccc12	?	?	-4%	23µM*	8%
Cc1ccc(C)c(N2CCN(C(=O)CCNC(=O)Cn3ccc4ccccc4c3=O)CC2)c1	2%	i	-5%	6.5µM*	-1%
N/C(=N\OC(=O)COc1ccc(Cl)cc1Cl)c1cccnc1	?	i	13µM*	?	14%
CSc1ccc(NC(=O)N2CC=C(n3c(=O)[nH]c4ccccc43)CC2)cc1	23µM*	16µM*	?	16µM*	?
N#C/C(=C(\O)c1cc(Cl)sc1Cl)c1nc2ccccc2[nH]1	4%	i	?	i	21µM*
O=C(/C=C/c1cn(-c2ccccc2)nc1-c1ccc2c(c1)OCCO2)NCCO	?	i	-5%	i	-2%
Nc1nc(Nc2cccc(F)c2)nc(N2CCOCC2)c1[N+](=O)[O-]	2%	i	?	i	?
Cc1c(C(=O)Nc2cccc(Cl)c2)c2ccccn2c1CCc1ccncc1	?	i	?	?	7.3µM*
O=C(CSc1nc(=O)n(Cc2ccco2)c2c1CCC2)NCc1ccc(F)cc1	·	i	·	i	·
CCOc1ccc(-n2c(=S)sc3c(=O)[nH]c(SCC(=O)N4CCC(C)CC4)nc32)cc1	-10%	i	-4%	i	0%
COc1ccc(COc2cc(-c3cccc(OC)c3)nc3ccc(NC(=O)c4ccccc4)cc23)cc1	6.5µM*	16µM*	16µM*	i	4.6µM*
COc1ccc(OC)c(NC(=O)C2CCN(Cc3cnn(-c4ccccc4)c3-n3cccc3)CC2)c1	23µM*	i	?	8.2µM*	13%
CCOc1ccc2c(c1)C(C)=CC(C)(C)N2S(=O)(=O)c1ccc(F)cc1	-11%	7.3µM*	?	?	?
COc1cc(NC(=O)c2ccc(S(=O)(=O)N(C)C)cc2)cc(OC)c1OC	0%	i	3%	i	-6%
Cn1c(=O)c2c(nc(NCc3ccc4c(c3)OCO4)n2Cc2ccccc2)n(C)c1=O	16µM*	23µM*	?	i	?
CC1CCc2c(sc(NC(=O)C3c4ccccc4Oc4ccccc43)c2C(=O)OC(C)C)C1 (centres undefined)	·	i	·	i	·
CN(C)C=NC(=O)c1ccc(N2CCN(c3ncc(C(F)(F)F)cc3Cl)CC2)cc1	·	i	-1%	i	15µM*
CC(=O)C[C@@H](O)CC(=O)[C@@H]1OC(=O)CCCCCCc2ccccc21	15%	i	?	?	?
CC(=O)c1ccc(OC2(C)CCN(Cc3ccc4c(c3)OCCO4)C2)cc1 (centres undefined)	·	i	·	i	·
COc1ccc(S(=O)(=O)N2CCc3ccccc32)cc1C(=O)NCCc1ccccn1	18µM*	i	-5%	i	3%
Cc1cc(C(=O)C(C)OC(=O)c2ccc(NC(=O)CC#N)cc2)c(C)n1-c1ccccc1 (centres undefined)	?	i	3.3µM*	i	?
CCc1ccccc1NC(=O)C1CCN(C(=O)N2CC(C)Oc3ccc(Cl)cc32)CC1 (centres undefined)	·	i	·	i	·
O=C(/C=C/c1cccs1)N1CCN(c2ccc(O)cc2)CC1	?	?	?	i	16µM*
COc1cccc2c1OC[C@@H](CO)[C@H]2N(C)C(=O)Nc1ccc(Cl)cc1Cl	-17%	23µM*	-4%	3.3µM*	4%
COc1cccc(CN(C)C(=O)c2cccc(NC(=O)CC3SC(N4CCCCC4)=NC3=O)c2)c1OC (centres undefined)	?	i	-29%	i	-3%
O=C(Nc1ccc(F)cc1)c1cccc(N2C(=O)C3C4CCC(C4)C3C2=O)c1 (centres undefined)	?	?	1%	10µM*	-2%
COc1ccc2c(c1O)C(=O)c1ccccc1C2=O	9%	·	·	·	·
CSc1ncc2c(n1)-c1ccccc1N(Cc1ccc(F)cc1)S2(=O)=O	·	i	·	i	·
